According to PubChem BioAssay (NCATS):
Results filed as inconclusive are left out. Active and inactive are the calls of the source. The call rests on the fitted dose curve.

experiment: Confirmatory qHTS to identify inhibitors of SARS-CoV-2 cell entry (AID 1645844); conditions: SARS-CoV-2 pseudotyped particle cell entry, luciferase; series mostly up to 57.2 µM; activity, negative = inhibition: at the top concentration; further: nearly all actives have a fitted effect of over 45% in size
Description: Assay Provider: Wei Zheng, Ph.D.
National Center for Advancing Translational Sciences, National Institute of Health, Rockville, MD.
SARS-CoV-2 spike protein, within the viral envelope, mediates viral attachment and infection of host cells. The SARS-CoV-2 spike protein specifically binds to the host receptor ACE2 (Angiotensin-converting enzyme 2). This interaction promotes endocytosis of the viral particle, additional events lead to viral-host cell membrane fusion and release of the viral contents, allowing viral replication.
While SARS-CoV-2 requires BSL-3 facilities for live virus work, pseudotyped partices (PP) that incorporate SARS-CoV-2 spike proteins without replication elements could facilitate studies on viral entry mechanisms in a BSL-2 setting. This PP cell entry assay could also enable screening of small molecule compound libraries in BSL-2 setting to identify inhibitors of SARS-CoV-2 cell entry.
SEQUENCE No. (e.g., 1, 2, 3, etc.); […] (e.g., Cells, Incubation, Reagent, etc.); VALUE and DESCRIPTION.
1. Cells. Seed 1500 HEK293-ACE2 cells (Expi293F with stable expression of human ACE2) in 2 uL/well media (DMEM, 10% FBS, 1x L-glutamine, 1x Pen/Strep, 1 ug/ml puromycin) in white 1536-well assay plates (Greiner #782073).
2. Incubation. Incubate at 37C with 5% CO2 overnight (~16 h).
3. Compounds. Dispense 23 nL/well compounds in DMSO via pin transfer.
4. Incubation. Incubate for 1 hr at 37C 5% CO2.
5. Reagent. Dispense 2 uL/well of SARS-CoV-2-S pseudotyped particles (PP). [a] PPs are produced with murine leukemia virus pseudotyping). [b] SARS-CoV-2-S is Wuhan-Hu-1 sequence (BEI #NR-52420) with C-terminal 19 amino acid truncation.
6. Centrifugation. […]
7. Incubation. Incubate at for 48 hr at 37C 5% CO2
8. Centrifugation. Remove supernatant with gentle centrifugation using a Blue Washer (BlueCat Bio).
9. Reagent. Dispense 4 uL/well of Bright-Glo Luciferase detection reagent (Promega #E2620).
10. Incubation. Incubate for 5 min at room temperature.
11. Detection. Read luminescence signal (Viewlux plate reader, PerkinElmer). Data was normalized with wells containing SARS-CoV-2-S PP as 100%, and wells containing bald PP (no fusion protein) as 0%.
On the % scale 0 is the no-effect control and ±100 the full control effect; potency means the concentration at half of the fitted maximal effect.

SMILES	Potency	activity, negative = inhibition
Cc1cc(C)c(CNC(=O)c2cc(-c3ccc(N4CCN(C)CC4)nc3)cc3c2c(C)cn3C(C)C)c(=O)[nH]1	27.1 µM (active)	–
Nc1nc(-c2nn(Cc3ccccc3F)c3ncccc23)ncc1C1CC1	5.41 µM (active)	–
CC[C@@]1(O)C(=O)OCc2c1cc1n(c2=O)Cc2cc3c([N+](=O)[O-])cccc3nc2-1	0.0175 µM (active)	–
O=C(Nc1ccnc(NC(=O)C2CC2)c1)c1c(Cl)cccc1Cl	1.92 µM (active)	–
COCCNCc1ccc(-c2cc3nccc(Oc4ccc(NC(=S)NC(=O)Cc5ccc(F)cc5)cc4F)c3s2)nc1	3.83 µM (active)	–
CS(=O)(=O)N1CCC(NC(=O)c2[nH]ncc2NC(=O)c2c(Cl)cccc2Cl)CC1	0.0341 µM (active)	–
CCCCC(=O)OCC(=O)[C@]1(O)Cc2c(O)c3c(c(O)c2[C@@H](O[C@H]2C[C@H](NC(=O)C(F)(F)F)[C@H](O)[C@H](C)O2)C1)C(=O)c1c(OC)cccc1C3=O	0.857 µM (active)	–
Nc1ccn([C@@H]2C(F)=C(CO)[C@@H](O)[C@H]2O)c(=O)n1	1.52 µM (active)	–
CC[C@]1(O)CC2CN(CCc3c([nH]c4ccccc34)[C@@](C(=O)OC)(c3cc4c(cc3OC)N(C)[C@H]3[C@@](O)(C(=O)OC)[C@H](OC(C)=O)[C@]5(CC)C=CCN6CC[C@]43[C@@H]65)C2)C1 (stereo not given in full)	0.0043 µM (active)	–
O=C(Nc1cccnc1)c1cc(-c2ccnc(F)c2)ccc1OCc1ccccc1	–	0% (inactive)
CN1C(=O)[C@@H](NC(=O)c2cc(Cc3ccccc3)on2)COc2ccccc21	–	0% (inactive)
C=C1C/C(=C\C=C2/CCC[C@]3(C)[C@@H]([C@H](C)/C=C/C(C)C(C)C)CC[C@@H]23)[C@@H](O)C[C@@H]1O (stereo not given in full)	0.541 µM (active)	–
CCNC(=O)Nc1ccc(-c2nc3c(c(N4CCOC[C@@H]4C)n2)CCN(C2COC2)C3)cc1	12.1 µM (active)	–
COc1cc([C@@H]2c3cc4c(cc3[C@@H](O[C@@H]3O[C@@H]5CO[C@@H](C)O[C@H]5[C@H](O)[C@H]3O)[C@H]3COC(=O)[C@H]23)OCO4)cc(OC)c1OP(=O)(O)O	0.541 µM (active)	–
CN1CC[C@H](CN2c3ccccc3Sc3ccccc32)C1	3.41 µM (active)	–
CC[C@H]1OC(=O)[C@H](C)[C@@H](O[C@H]2C[C@@](C)(OC)[C@@H](O)[C@H](C)O2)[C@H](C)[C@@H](O[C@@H]2O[C@H](C)C[C@H](N(C)C)[C@H]2O)[C@](C)(O)C[C@@H](C)CN(C)[C@H](C)[C@@H](O)[C@]1(C)O	24.1 µM (active)	–
O=C1NC(=O)C(c2cnc3ccccn23)=C1c1cn2c3c(cc(F)cc13)CN(C(=O)N1CCCCC1)CC2	2.15 µM (active)	–
CO[C@H](C(=O)[C@@H](O)[C@@H](C)O)C1Cc2cc3cc(O[C@H]4C[C@@H](O[C@H]5C[C@@H](O)[C@H](O)[C@@H](C)O5)[C@@H](O)[C@@H](C)O4)c(C)c(O)c3c(O)c2C(=O)[C@H]1O[C@H]1C[C@@H](O[C@H]2C[C@@H](O[C@H]3C[C@](C)(O)[C@H](O)[C@@H](C)O3)[C@H](O)[C@@H](C)O2)[C@H](O)[C@@H](C)O1 (stereo not given in full)	0.171 µM (active)	–
CC[C@]12C=CCN3CC[C@@]4(c5cc([C@@]6(C(=O)OC)C[C@H]7C[C@@H](C(C)(F)F)CN(Cc8c6[nH]c6ccccc86)C7)c(OC)cc5N(C)[C@H]4[C@@](O)(C(=O)OC)[C@@H]1OC(C)=O)[C@@H]32	0.359 µM (active)	–
CCN(CC)Cc1cc(Nc2ccnc3cc(Cl)ccc23)ccc1O	3.83 µM (active)	–

SMILES	Potency	activity, negative = inhibition
Cc1[nH]c2ccc(F)cc2c1-c1nc2c3cccnc3c3ncccc3c2[nH]1	0.555 µM (active)	–
CN[C@H]1CN(c2ccc3c(=O)c(C(=O)O)cn(-c4nccs4)c3n2)C[C@@H]1OC	0.555 µM (active)	–
CC#CC(=O)N1CC[C@@H](n2c(=O)n(-c3ccc(Oc4ccccc4)cc3)c3c(N)ncnc32)C1	21.5 µM (active)	–
Cc1cncc(CN2CCC(=C3c4ccc(Cl)cc4CCc4cccnc43)CC2)c1	0.607 µM (active)	–
COc1ncc(Nc2ncc(C(C)N3CCN(S(C)(=O)=O)CC3)cc2-c2nc(C)nc(N)n2)cc1F (stereo not given)	1.52 µM (active)	–
CCCC[C@@H](C=O)NC(=O)[C@H](CC(C)C)NC(=O)OCc1ccccc1	1.08 µM (active)	–
CC(=O)c1ccc2c(c1)c1cc(C(C)=O)ccc1n2CCNC(C)C	0.0541 µM (active)	–
CC(CN(C)C)CN1c2ccccc2Sc2ccc(C(F)(F)F)cc21 (stereo not given)	15.2 µM (active)	–
COc1cc([C@@H]2c3cc4c(cc3C(O[C@@H]3O[C@@H]5CO[C@@H](c6cccs6)OC5[C@H](O)[C@H]3O)C3COC(=O)[C@@H]32)OCO4)cc(OC)c1O (stereo not given in full)	0.0482 µM (active)	–
O=c1c(-c2ccc(O)cc2)coc2c([C@@H]3O[C@H](CO)[C@@H](O)[C@H](O)[C@H]3O)c(O)ccc12	–	-17.3% (inactive)
C=C[C@]1(C)C[C@@H](OC(=O)CSCCN(CC)CC)[C@]2(C)[C@H](C)CC[C@]3(CCC(=O)[C@H]32)[C@@H](C)[C@@H]1O	3.04 µM (active)	–
CCCCNc1ncc(-c2ccc(CN3CCOCC3)cn2)c(NC2CCC(O)CC2)n1 (stereo not given)	1.05 µM (active)	–
Nc1ncc(C(=O)NC2CN(C(=O)C3CC3)C2)c2ccc(-c3cccc(F)c3)nc12	2.71 µM (active)	–
CC(CN1c2ccccc2Sc2cccnc21)N(C)C (stereo not given)	24.1 µM (active)	–
CNC(=O)c1cccc(-c2ccc3c(N4CCOC[C@@H]4C)nc(N4CCOC[C@@H]4C)nc3n2)c1	2.41 µM (active)	–
Cc1c[nH]c2ncnc(N3CCC(CN)(C(=O)Nc4cccc(OC(=O)N(C)C)c4)CC3)c12	–	-10% [at 114 µM] (inactive)
O=C(NCc1ccccc1)[C@H](Cc1ccccc1)NC(=O)[C@H]1O[C@@H]1C(=O)NCCc1ccc(O)cc1	1.36 µM (active)	–
COc1ccc(N(C)c2nc(C)nc3ccccc23)cc1	6.81 µM (active)	–
C/C=C(\C)C(=O)N[C@@H](c1ccccc1)[C@@H](O)C(=O)O[C@H]1C[C@@]2(O)[C@@H](OC(=O)c3ccccc3)[C@@H]3[C@]4(OC(C)=O)CO[C@@H]4C[C@H](O)[C@@]3(C)C(=O)[C@H](OC(C)=O)C(=C1C)C2(C)C	0.0043 µM (active)	–
OC1CCC(Oc2cccc3cnc(Nc4ccc5nc[nH]c5c4)nc23)CC1 (stereo not given)	0.482 µM (active)	–
